# From the supplement of paper PMC6522484
# Structures can show the parent of a compound that is named as a salt. ± gives the standard deviation of the averaged measurements.
# Experiments:
# DLD1 [1] = test: cell viability (CellTiter-Glo) relative to plate median (fraction of plate median); higher = more viable cells; details: 10 µM, treatment time 24 h
# How it was run: (§1)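 Colorectal cancer cell lines carrying stably transduced lentiviral TCF/Wnt firefly luciferase reporters (7TFP or TCF4/Wnt) were plated in 384-well plates and treated 24 h later with kinase inhibitor library compounds at a final 10 µM for 24 h. Firefly luciferase or CellTiterGlo luminescence was read on parallel plates with a Tecan F500 reader. Signals were normalised per well to the plate median in webcellHTS2 (additive, no log transformation), and values are the mean of two independent replicates.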
# HCT116 [2] = test: as above; details: 10 µM; treatment time 24 h; reporter: TCF4/Wnt
# How it was run: as §1
# SW480 [3] = test: as above; details: 10 µM; treatment time 24 h; reporter: 7TFP
# How it was run: as §1
# DLD1 [4] = test: TCF/Wnt firefly luciferase reporter signal relative to plate median (fraction of plate median); higher = higher Wnt reporter signal; details: 10 µM, treatment time 24 h
# How it was run: as §1
# HCT116 [5] = test: as above; details: 10 µM; treatment time 24 h; reporter: TCF4/Wnt
# How it was run: as §1
# SW480 [6] = test: as above; details: 10 µM; treatment time 24 h; reporter: 7TFP
# How it was run: as §1
SMILES,cell viability (DLD1 [1]; reporter: 7TFP),cell viability (DLD1 [1]; reporter: TCF4/Wnt),cell viability (HCT116 [2]),cell viability (SW480 [3]),TCF/Wnt firefly luciferase reporter signal (DLD1 [4]; reporter: 7TFP),TCF/Wnt firefly luciferase reporter signal (DLD1 [4]; reporter: TCF4/Wnt),TCF/Wnt firefly luciferase reporter signal (HCT116 [5]),TCF/Wnt firefly luciferase reporter signal (SW480 [6])
Nc1nc(N)c2nc(-c3cccc(O)c3)c(-c3cccc(O)c3)nc2n1,1.06 ± 0.035,1.02 ± 0.029,1.22 ± 0.035,0.959 ± 0.025,1.08 ± 0.071,1.17 ± 0.057,1.23 ± 0.11,1.04 ± 0.14
COc1cc(Nc2ncc(F)c(Nc3ccc4c(n3)N(COP(=O)(O)O)C(=O)C(C)(C)O4)n2)cc(OC)c1OC [R788 (Fostamatinib)],0.89 ± 0.13,0.959 ± 0.046,0.888 ± 0.086,0.923 ± 0.037,0.781 ± 0.21,0.831 ± 0.079,2.88 ± 0.22,0.879 ± 0.079
Cc1cc(Nc2cc(CN3CCOCC3)c3nc(C)c(Cc4ccc(Cl)cc4F)n3n2)n[nH]1,0.907 ± 0.096,1.05 ± 0.064,0.975 ± 0.12,0.781 ± 0.14,1.27 ± 0.028,1.17 ± 0.43,0.826 ± 0.61,0.861 ± 0.05
N#CC(=C(/N)Sc1ccccc1N)/C(C#N)=C(\N)Sc1ccccc1N,1.08 ± 0.064,1.003 ± 0.0099,0.938 ± 0.043,1.06 ± 0.05,1.73 ± 0.11,1.27 ± 0.064,0.95 ± 0.071,1.59 ± 0.16
CNC(=O)c1ccc(C)c(-n2c(C)cc(OCc3ccc(F)cc3F)c(Br)c2=O)c1,1.07 ± 0.057,1.015 ± 0.0071,1.05 ± 0.035,0.868 ± 0.047,1.17 ± 0.24,1.02 ± 0.061,0.81 ± 0.046,1.02 ± 0.11
CNC(=O)c1cccc(-c2ccc3c(N4CCOC[C@@H]4C)nc(N4CCOC[C@@H]4C)nc3n2)c1,0.9035 ± 0.0064,0.874 ± 0.045,0.794 ± 0.055,1.07,0.328 ± 0.086,0.487 ± 0.073,0.549 ± 0.09,0.629 ± 0.35
Cc1nc(NC(=O)N2CCC[C@H]2C(N)=O)sc1-c1ccnc(C(C)(C)C(F)(F)F)c1,0.977 ± 0.047,0.996 ± 0.034,0.938 ± 0.1,1.09 ± 0.028,0.558 ± 0.062,0.711 ± 0.13,0.985 ± 0.13,0.791 ± 0.024
CN1CC[C@H](c2c(O)cc(O)c3c(=O)cc(-c4ccccc4Cl)oc23)[C@H](O)C1 [Flavopiridol hydrochloride],1.27 ± 0.2,1.24 ± 0.092,0.865 ± 0.29,1.36 ± 0.11,0.393 ± 0.14,0.227 ± 0.069,0.196 ± 0.047,0.869 ± 0.0099
Cc1ccc(-n2nc(C(C)(C)C)cc2NC(=O)Nc2ccc(OCCN3CCOCC3)c3ccccc23)cc1 [BIRB 796 (Doramapimod)],1.15 ± 0.057,1.12 ± 0.17,1.06 ± 0.096,0.975 ± 0.064,0.984 ± 0.0028,1.05 ± 0.17,1.18 ± 0.22,1.07 ± 0.078
O=C(O)[C@]1(Cc2cccc(Nc3nccs3)n2)CC[C@@H](Oc2cccc(Cl)c2F)CC1,1.08 ± 0.092,1.02 ± 0.014,0.959 ± 0.057,1.14 ± 0.014,0.824 ± 0.061,0.857 ± 0.2,0.568 ± 0.44,0.742 ± 0.0071
CN1CCN(c2ccc3nc(-c4c(N)c5c(F)cccc5[nH]c4=O)[nH]c3c2)CC1 [Dovitinib Dilactic acid (TKI258 Dilactic acid)],0.857 ± 0.19,0.956 ± 0.041,0.967 ± 0.13,1.17 ± 0.035,1.1 ± 0.099,1.16 ± 0.16,0.784 ± 0.52,1.09 ± 0.69
O=C(NCc1ccccc1)c1csc(Nc2ccncn2)n1 [Thiazovivin],1.14 ± 0.085,1.13 ± 0.071,1.16 ± 0.021,1.145 ± 0.0071,1.13,0.78 ± 0.18,1.78 ± 0.028,1.205 ± 0.0071
O=C(NC[C@H](O)CO)c1ccncc1Nc1ccc(I)cc1F,1.15 ± 0.078,1.14 ± 0.071,0.817 ± 0.036,1.14 ± 0.028,1.71 ± 0.46,1.73 ± 0.54,1.18 ± 0.32,2.17 ± 0.11
NC(=O)Nc1cc(-c2cccc(F)c2)sc1C(=O)N[C@H]1CCCNC1,0.645 ± 0.073,0.679 ± 0.04,0.293 ± 0.12,0.838 ± 0.13,0.667 ± 0.19,0.829 ± 0.15,0.436 ± 0.15,0.982 ± 0.14
COc1cc(Nc2c(C#N)cnc3cc(OCCCN4CCN(C)CC4)c(OC)cc23)c(Cl)cc1Cl [Bosutinib (SKI-606)],0.869 ± 0.034,0.9025 ± 0.0021,0.864 ± 0.016,0.995 ± 0.035,0.4675 ± 0.0035,0.534 ± 0.021,0.242 ± 0.22,0.648 ± 0.23
CN1CCN(c2ccc3nc(-c4c(N)c5c(F)cccc5[nH]c4=O)[nH]c3c2)CC1 [Dovitinib (TKI-258)],0.901 ± 0.18,0.908 ± 0.033,0.748 ± 0.27,1.02 ± 0.11,1.26 ± 0.23,1.3 ± 0.092,0.97 ± 0.042,1.39 ± 0.6
CC(C)(C)c1nc(-c2cccc(NS(=O)(=O)c3c(F)cccc3F)c2F)c(-c2ccnc(N)n2)s1,1 ± 0.051,0.981 ± 0.042,1.055 ± 0.0071,1.06 ± 0.064,1.18 ± 0.071,1.05 ± 0.05,0.931 ± 0.47,1.75 ± 0.014

SMILES,cell viability (DLD1 [1]; reporter: 7TFP),cell viability (DLD1 [1]; reporter: TCF4/Wnt),cell viability (HCT116 [2]),cell viability (SW480 [3]),TCF/Wnt firefly luciferase reporter signal (DLD1 [4]; reporter: 7TFP),TCF/Wnt firefly luciferase reporter signal (DLD1 [4]; reporter: TCF4/Wnt),TCF/Wnt firefly luciferase reporter signal (HCT116 [5]),TCF/Wnt firefly luciferase reporter signal (SW480 [6])
Oc1cc(O)cc(/C=C/c2ccc(O)c(O)c2)c1 [Piceatannol],1.12 ± 0.042,1.07 ± 0.057,1.19 ± 0.14,0.863 ± 0.0085,1.44 ± 0.15,1.66 ± 0.37,1.455 ± 0.0071,1.44 ± 0.12
Nc1ncnc2c1c(-c1cccc(OCc3ccccc3)c1)cn2C1CC(CN2CCCC2)C1 (configuration not stated),0.77 ± 0.15,0.809 ± 0.088,0.67 ± 0.095,0.952 ± 0.15,0.627 ± 0.15,0.755 ± 0.047,0.75 ± 0.29,0.895 ± 0.33
CNC(=O)c1cc(Oc2ccc(NC(=O)Nc3cc(C(C)(C)C)nn3-c3ccc4ncccc4c3)c(F)c2)ccn1 [DCC-2036 (Rebastinib)],1.1 ± 0.13,1.265 ± 0.0071,0.985 ± 0.035,1.08 ± 0.099,0.817 ± 0.021,0.755 ± 0.047,0.895 ± 0.2,0.746 ± 0.06
Cc1nc(Nc2ncc(C(=O)Nc3c(C)cccc3Cl)s2)cc(N2CCN(CCO)CC2)n1,0.774 ± 0.11,0.898 ± 0.13,1.01 ± 0.035,1.06 ± 0.071,0.54 ± 0.063,0.487 ± 0.031,0.706 ± 0.078,0.615 ± 0.07
COc1cc(OC)c(/C=C/S(=O)(=O)Cc2ccc(OC)c(NCC(=O)O)c2)c(OC)c1,0.988 ± 0.074,1.01 ± 0.025,0.631 ± 0.14,1.04,0.726 ± 0.011,0.772 ± 0.0014,0.198 ± 0.013,0.694 ± 0.069
CCOc1cc2ncc(C#N)c(Nc3ccc(F)c(Cl)c3)c2cc1NC(=O)/C=C/CN(C)C [Pelitinib (EKB-569)],1.02,0.875 ± 0.081,0.878 ± 0.021,1.28 ± 0.14,0.837 ± 0.16,1.01 ± 0.17,0.668 ± 0.071,1.08 ± 0.021
CO[C@@H](C(=O)N1Cc2[nH]nc(NC(=O)c3ccc(N4CCN(C)CC4)cc3)c2C1)c1ccccc1,1.09 ± 0.11,1.12 ± 0.071,0.823 ± 0.29,1.1 ± 0.042,1.23 ± 0.064,1.41 ± 0.014,0.388 ± 0.019,0.656 ± 0.083
CC(C)(C)c1cnc(CSc2cnc(NC(=O)C3CCNCC3)s2)o1,1.09 ± 0.12,1.06 ± 0.23,0.786 ± 0.17,1.3 ± 0.099,0.462 ± 0.047,1.06 ± 0.92,0.228 ± 0.0071,0.84 ± 0.025
Cc1csc(-c2nnc(Nc3ccc(Oc4ncccc4-c4ccnc(N)n4)cc3)c3ccccc23)c1,0.943 ± 0.042,1.03 ± 0.035,1.16 ± 0.071,1.03 ± 0.059,1.08 ± 0.11,0.866 ± 0.13,1.75 ± 0.14,0.983 ± 0.067
C#Cc1cccc(Nc2ncnc3cc(OCCOC)c(OCCO)cc23)c1,0.923 ± 0.073,0.988 ± 0.045,1.22 ± 0.064,0.961 ± 0.013,0.821 ± 0.11,0.819 ± 0.14,0.804 ± 0.012,1.05 ± 0.098
Cc1cc(Nc2nc(N[C@@H](C)c3ccc(F)cc3)c(C#N)cc2F)n[nH]1,0.875 ± 0.17,0.843 ± 0.062,0.831 ± 0.015,1.02 ± 0.035,1.14 ± 0.23,1.15 ± 0.25,1.22 ± 1.1,0.804 ± 0.38
NC(=O)c1ccc(-c2nc(-c3ccccn3)c(-c3ccc4c(c3)OCO4)[nH]2)cc1,0.936 ± 0.16,0.968 ± 0.014,1.09 ± 0.035,0.829 ± 0.037,0.99 ± 0.043,1.2 ± 0.085,1.21 ± 0.085,0.944 ± 0.15
N#CC1(c2ccc(NC(=O)c3cccnc3NCc3ccncc3)cc2)CCCC1 [Apatinib (YN968D1)],1.14 ± 0.042,1.025 ± 0.0071,1.22 ± 0.035,0.912 ± 0.0092,0.975 ± 0.064,1.095 ± 0.0071,0.727 ± 0.39,0.761 ± 0.32
Oc1ccc(-c2nc(-c3ccc(F)cc3)c(-c3ccncc3)[nH]2)cc1,1.08 ± 0.064,1.04 ± 0.014,1.14 ± 0.021,0.916 ± 0.013,0.747 ± 0.27,0.85 ± 0.04,1.05 ± 0.035,0.792 ± 0.15
COCCOc1ccc2c(c1)ncn2-c1ccc2cccc(N3CCC(N)CC3)c2n1,0.954 ± 0.11,1.14 ± 0.12,0.556 ± 0.16,1.05 ± 0.082,1.54 ± 0.16,2.17 ± 0.41,0.422 ± 0.12,1.71 ± 0.26
CN1CCN(c2cccc(Nc3nc4c(-c5ccc(S(C)(=O)=O)cc5)cccn4n3)c2)CC1,0.927 ± 0.013,0.896 ± 0.042,0.871 ± 0.031,1.055 ± 0.0071,0.96 ± 0.1,1.03 ± 0.057,1.32 ± 0.7,1.34 ± 0.56
Cc1nc(N)sc1-c1ccnc(Nc2ccc(N3CCOCC3)cc2)n1,1.09 ± 0.14,1.09 ± 0.085,1.07 ± 0.064,1.06 ± 0.028,1.24 ± 0.23,1.23 ± 0.36,1.72 ± 0.2,0.774 ± 0.36
